Laboratory results from PubChem BioAssay (NCI).
About 79,000 compounds went through this panel and 15% of them were active in at least one assay; those are over-represented in the sample as a whole. A number with no mark means an inactive call. Active and inactive are the calls of the source. Rule as the data show it: active = growth inhibition above about 70%; inactive = the rest.

Assays:
[1] = NCI Yeast Anticancer Drug Screen. Data for the rad52 strain (AID 147);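 also: 0% = growth of vehicle-treated control cultures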; details: S. cerevisiae rad52 mutant growth inhibition, hits give high values
Procedure, shortened: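 Here a repair-compromised yeast strain receives each compound; its growth is then quantified and normalised to vehicle-only controls.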

[2] = NCI Yeast Anticancer Drug Screen. Data for the rad50EPP+ strain (AID 151);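 also: 0% = growth of vehicle-treated control cultures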; details: S. cerevisiae rad50 mutant strain, hits give high values
Procedure, shortened: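 Read-out is yeast growth inhibition relative to vehicle; cells used were the rad50EPP+ strain.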

[3] = NCI Yeast Anticancer Drug Screen. Data for the mgt1 strain (AID 153); details: S. cerevisiae mgt1 mutant growth inhibition, hits give high values
Procedure, shortened: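 Measured: inhibition of mgt1 yeast growth by compound, normalized to vehicle-treated cultures.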

[4] = NCI Yeast Anticancer Drug Screen. Data for the rad50 strain (AID 155);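 also: 0% = growth of vehicle-only cultures of the same strain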; details: S. cerevisiae rad50 strain growth inhibition, hits give high values
Procedure, shortened: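 Growth of the mutant yeast was measured after compound exposure and referenced to vehicle-treated cultures.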

[5] = NCI Yeast Anticancer Drug Screen. Data for the mec2-1 strain (AID 157); details: S. cerevisiae mec2-1 strain, hits give high values
Procedure, shortened: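 Using mec2-1 yeast: add compound, measure growth, express inhibition versus vehicle-treated cultures.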

[6] = NCI Yeast Anticancer Drug Screen. Data for the rad14 strain (AID 159);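 also: 0% = growth of vehicle-treated control cultures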; details: S. cerevisiae rad14 strain growth inhibition, hits give high values
Procedure, shortened: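 Here, inhibition of yeast growth was measured after compound exposure, using a strain with a genetic defect in DNA damage repair and vehicle-treated cultures as the reference.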

[7] = NCI Yeast Anticancer Drug Screen. Data for the sgs1 mgt1 strain (AID 161);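 also: 0% = growth of cultures given vehicle only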; details: S. cerevisiae sgs1 mgt1 strain, hits give high values
Procedure, shortened: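 Compounds are added to genetically altered yeast, and growth is compared with cultures given vehicle alone to give percent inhibition.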

[8] = NCI Yeast Anticancer Drug Screen. Data for the cln2 rad14 strain (AID 165);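 also: 0% = growth equal to vehicle treated cultures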; details: S. cerevisiae cln2 rad14 strain, hits give high values
Procedure, shortened: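 Yeast strain cln2 rad14, bearing defects in cell cycle control and DNA repair, serves as the test system; values reflect growth inhibition compared with vehicle.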

[9] = NCI Yeast Anticancer Drug Screen. Data for the bub3 strain (AID 167); details: S. cerevisiae bub3 mutant strain, hits give high values
Procedure, shortened: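 Whole-cell yeast assay. The mutant strain was incubated with compounds, and growth inhibition was determined by comparison with vehicle-treated cells.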

[10] = NCI Yeast Anticancer Drug Screen. Data for the wt2 strain (AID 169);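 also: 0% = growth of vehicle-treated yeast cultures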; details: S. cerevisiae wt2 strain growth inhibition, hits give high values
Procedure, shortened: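 Treated yeast vs. vehicle-treated yeast: growth inhibition determined.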

[11] = NCI Yeast Anticancer Drug Screen. Data for the mlh1 strain (AID 171);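 also: 0% = growth of vehicle-treated control cultures of the same strain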; details: S. cerevisiae mlh1 strain growth inhibition, hits give high values
Procedure, shortened: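 A yeast strain with a defined genetic lesion serves as the test organism. Cultures receive compound or vehicle, and growth is measured.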

[12] = NCI Yeast Anticancer Drug Screen. Data for the sgs1 strain (AID 173);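 also: 0% = growth of vehicle-only control cultures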; details: S. cerevisiae sgs1 mutant, hits give high values
Procedure, shortened: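 A genetically defined yeast mutant is incubated with the test compound, and its growth is compared to that of the same strain given vehicle.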

[13] = NCI Yeast Anticancer Drug Screen. Data for the mlh1 rad18 strain (AID 175); details: S. cerevisiae mlh1 rad18 strain growth inhibition, hits give high values
Procedure, shortened: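 Steps: expose repair-defective yeast to compound; measure growth; express inhibition against vehicle-treated controls.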

[14] = NCI Yeast Anticancer Drug Screen. Data for the rad18 strain (AID 177); details: S. cerevisiae rad18 mutant growth inhibition, hits give high values
Procedure, shortened: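 Measured value is growth inhibition of a yeast strain bearing a DNA repair alteration, referenced to vehicle-treated cells.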

[15] = NCI Yeast Anticancer Drug Screen. Data for the wt1 strain (AID 149);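 also: 0% = growth of vehicle-treated wt1 cultures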; details: S. cerevisiae wt1 strain (SPY 50644) growth inhibition, hits give high values
Procedure, shortened: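 Measured: growth of wt1 yeast under compound versus vehicle treatment, reported as inhibition.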

[16] = at 5.0 µM (retest, dose inferred, filed as 0.5)
[17] = at 50.0 µM (retest, dose inferred, filed as 5.0)

Question: Which results are given for `C=CCNC1=C2C[C@@H](C)C[C@H](OC)[C@H](O)[C@@H](C)/C=C(\C)[C@H](OC(N)=O)[C@@H](OC)/C=C\C=C(/C)C(=O)NC(=CC1=O)C2=O`?
Answer: growth inhibition ([1]; at 1.2 µM): -16%; growth inhibition ([1]; at 3.7 µM): -21%; growth inhibition ([1]; at 11.0 µM): 46%; growth inhibition ([1]; at 33.0 µM): 97% (active); growth inhibition ([1]; at 100.0 µM): 97% (active); growth inhibition ([2]; at 1.2 µM): -33%; growth inhibition ([2]; at 3.7 µM): -43%; growth inhibition ([2]; at 11.0 µM): -46%; growth inhibition ([2]; at 33.0 µM): -30%; growth inhibition ([2]; at 100.0 µM): -1%; growth inhibition ([3]; at 1.2 µM): -72%; growth inhibition ([3]; at 3.7 µM): -44%; growth inhibition ([3]; at 11.0 µM): 57%; growth inhibition ([3]; at 33.0 µM): 95% (active); growth inhibition ([3]; at 100.0 µM): 95% (active); growth inhibition ([4]; at 1.2 µM): -33%; growth inhibition ([4]; at 3.7 µM): -12%; growth inhibition [4, 16]: -32%; growth inhibition ([4]; at 11.0 µM): 64%; growth inhibition ([4]; at 33.0 µM): 95% (active); growth inhibition [4, 17]: 96% (active); growth inhibition ([4]; at 50.0 µM): 90.8% (active); growth inhibition ([4]; at 100.0 µM): 95% (active); growth inhibition ([5]; at 1.2 µM): -73%; growth inhibition ([5]; at 3.7 µM): -59%; growth inhibition [5, 16]: 5%; growth inhibition ([5]; at 11.0 µM): 77% (active); growth inhibition ([5]; at 33.0 µM): 96% (active); growth inhibition [5, 17]: 98% (active); growth inhibition ([5]; at 50.0 µM): 92.5% (active); growth inhibition ([5]; at 100.0 µM): 95% (active); growth inhibition ([6]; at 1.2 µM): -73%; growth inhibition ([6]; at 3.7 µM): -42%; growth inhibition ([6]; at 11.0 µM): 55%; growth inhibition ([6]; at 33.0 µM): 95% (active); growth inhibition ([6]; at 100.0 µM): 94% (active); growth inhibition [7, 16]: -7%; growth inhibition [7, 17]: 96% (active); growth inhibition ([7]; at 50.0 µM): 92% (active); growth inhibition [8, 16]: -4%; growth inhibition [8, 17]: 97% (active); growth inhibition ([8]; at 50.0 µM): 90.3% (active); growth inhibition ([9]; at 1.2 µM): -49%; growth inhibition ([9]; at 3.7 µM): -12%; growth inhibition [9, 16]: 35%; growth inhibition ([9]; at 11.0 µM): 74% (active); growth inhibition ([9]; at 33.0 µM): 95% (active); growth inhibition [9, 17]: 98% (active); growth inhibition ([9]; at 50.0 µM): 90.4% (active); growth inhibition ([9]; at 100.0 µM): 94% (active); growth inhibition ([10]; at 1.2 µM): -51%; growth inhibition ([10]; at 3.7 µM): -65%; growth inhibition ([10]; at 11.0 µM): 33%; growth inhibition ([10]; at 33.0 µM): 93% (active); growth inhibition ([10]; at 100.0 µM): 96% (active); growth inhibition ([11]; at 1.2 µM): -36%; growth inhibition ([11]; at 3.7 µM): -56%; growth inhibition ([11]; at 11.0 µM): 50%; growth inhibition ([11]; at 33.0 µM): 94% (active); growth inhibition ([11]; at 100.0 µM): 95% (active); growth inhibition ([12]; at 1.2 µM): -34%; growth inhibition ([12]; at 3.7 µM): -10%; growth inhibition ([12]; at 11.0 µM): 56%; growth inhibition ([12]; at 33.0 µM): 94% (active); growth inhibition ([12]; at 100.0 µM): 96% (active); growth inhibition [13, 16]: -7%; growth inhibition [13, 17]: 97% (active); growth inhibition ([13]; at 50.0 µM): 89.1% (active); growth inhibition ([14]; at 1.2 µM): -22%; growth inhibition ([14]; at 3.7 µM): -23%; growth inhibition ([14]; at 11.0 µM): 68%; growth inhibition ([14]; at 33.0 µM): 95% (active); growth inhibition ([14]; at 100.0 µM): 95% (active)

Question: What does the source list for `O=C(C#Cc1ccccc1)Nc1ccccc1`?
Answer: growth inhibition ([15]; at 1.2 µM): -1%; growth inhibition ([15]; at 3.7 µM): -10%; growth inhibition ([15]; at 11.0 µM): -6%; growth inhibition ([15]; at 33.0 µM): 6%; growth inhibition ([15]; at 100.0 µM): 95% (active); growth inhibition ([2]; at 1.2 µM): -4%; growth inhibition ([2]; at 3.7 µM): 4%; growth inhibition ([2]; at 11.0 µM): 37%; growth inhibition ([2]; at 33.0 µM): 70% (active); growth inhibition ([2]; at 100.0 µM): 92% (active); growth inhibition ([3]; at 1.2 µM): -5%; growth inhibition ([3]; at 3.7 µM): -10%; growth inhibition ([3]; at 11.0 µM): -4%; growth inhibition ([3]; at 33.0 µM): 58%; growth inhibition ([3]; at 100.0 µM): 97% (active); growth inhibition ([4]; at 1.2 µM): -20%; growth inhibition ([4]; at 3.7 µM): -25%; growth inhibition [4, 16]: -147%; growth inhibition ([4]; at 11.0 µM): -17%; growth inhibition ([4]; at 33.0 µM): 52%; growth inhibition [4, 17]: 20%; growth inhibition ([4]; at 50.0 µM): 45.8%; growth inhibition ([4]; at 100.0 µM): 97% (active); growth inhibition ([5]; at 1.2 µM): -9%; growth inhibition ([5]; at 3.7 µM): -7%; growth inhibition [5, 16]: -48%; growth inhibition ([5]; at 11.0 µM): -8%; growth inhibition ([5]; at 33.0 µM): -2%; growth inhibition [5, 17]: -29%; growth inhibition ([5]; at 50.0 µM): 33.6%
